# Experimental data published in PubChem BioAssay AID1460 (National Center for Advancing Translational Sciences (NCATS), 2008).
# The whole screen tested about 270,000 compounds, of which about 5,800 (2.1%) were called active. Inconclusive results (about 16%) are left out. This is one part of a sample in which actives are shown more often than they occur. A number with no mark means an inactive call. Calls follow the shape of the dose curve; as a rule, active = well fitted inhibition curve with a large enough effect; inconclusive = small, poorly fitted or top-dose-only effect; inactive = flat fitted curve, though single readings scatter.
# Biological target: Microtubule-associated protein tau (Homo sapiens) (UniProt P10636)
# Sequence (P10636 561-689 P618L limits assumed): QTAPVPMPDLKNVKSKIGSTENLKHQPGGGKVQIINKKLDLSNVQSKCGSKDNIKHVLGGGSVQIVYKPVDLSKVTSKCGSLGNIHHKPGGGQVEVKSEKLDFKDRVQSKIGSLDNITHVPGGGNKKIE
# Assay: qHTS for Inhibitors of Tau Fibril Formation, Thioflavin T Binding; also: nearly all actives have a fitted effect of over 55% in size
# Conditions: recombinant tau K18 P301L, heparin-induced fibrillization, ThT fluorescence; series mostly up to 57.4 µM; activity, negative = inhibition: at the top concentration
# How it was run: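 Using a mix of unlabeled (15 uM) and Alexa 594-labeled (0.24 uM) tau K18 P301L, heparin-triggered fibrillization over 6 hr at 37 C was scored by ThT fluorescence.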
# % is scaled to controls: 0 for no effect and ±100 for the full control effect; potency is read from the fitted curve at half-maximal effect.
SMILES,"activity, negative = inhibition [%]",Potency
Cc1ccc(Cl)cc1N1CCN(C(=O)c2cn(C)c3ccc(S(=O)(=O)N(C)C4CCCCC4)cc3c2=O)CC1,-2.4,–
CCn1c2ccccc2c2nnc(N3CCN(c4cc(C)ccc4C)CC3)nc21,-1.08,–
CC1CCN(c2ccc([N+](=O)[O-])cc2C(N)=O)CC1,-10.4,–
COc1ccc(NS(=O)(=O)c2cc3c(cc2C)N(C(C)=O)CCO3)cc1,-6.28,–
CCc1nnc(NC(=O)c2nc3nccc(C)n3n2)s1,-0.231,–
CC1CCCN(c2cc3c(cc2F)c(=O)c(S(=O)(=O)c2cccc(Cl)c2)cn3Cc2ccccc2)C1 (centres undefined),-0.998,–
CN=C1C=C/C(=N/N=c2\ccn(O)cc2C)C=C1C,–,6.31 µM (active)
CSc1ccc(S(=O)(=O)NC2CCCCC2)cc1,-14.1,–
O=S(=O)(NCCS(=O)(=O)N1CCN(c2ccccc2)CC1)c1ccc(Cl)cc1,-4.85,–
Cc1ccc(OC(=O)CSc2nnc(-c3cccs3)o2)cc1,4.84,–
CCOc1ccc(NC(=O)C2CCN(S(=O)(=O)c3cc(-c4noc(C)n4)ccc3C)CC2)cc1,-3.68,–
CC1CN(C(=O)N2CCC(C(=O)NCc3ccco3)CC2)c2cc(Cl)ccc2O1 (centres undefined),–,31.6 µM (active)
CC(=O)Nc1ccc(NC(=O)c2sc3nc4c(c(-c5ccc(C)cc5)c3c2N)CCC4)cc1,-8.97,–
COC(=O)c1scc(-c2ccc(C)cc2)c1S(=O)(=O)Nc1cc(Cl)c(OC)cc1OC,-2.57,–
OCCN1CCN(C(=S)c2ccc(-c3ccccc3)cc2)CC1,-13.5,–
Cc1ccc(C(=O)c2ccc(N3CCN(C)CC3)c([N+](=O)[O-])c2)cc1,2.39,–
N#C/C(=C\C1=C(N2CCOCC2)C(=C\c2ccccc2)/CC1)C(=O)Nc1ccccc1F,–,3.16 µM (active)
COc1ccc(Cl)cc1C(=O)NNC(=S)NC1CCCC1,-2.82,–
COC(=O)c1cc2occc2n1Cc1nc(-c2ccc(C)cc2)oc1C,7.52,–
CCOC(=O)/C(=N\Nc1ccccc1[N+](=O)[O-])c1csc(Nc2ccccc2)n1,–,5.01 µM (active)
O=C(Nc1ccccc1Cl)N1CCC(CN2CCCCC2)CC1,0.774,–
CCCCc1nnc(NC(=O)CSc2nc(C)cc(=O)[nH]2)s1,-3.3,–
O=C(Nc1ccc(N2CCOCC2)cc1)c1ccc(-c2ccccc2[N+](=O)[O-])o1,–,2.24 µM (active)
CN(Cc1ccccc1)c1ccc(-c2nc(-c3ccccc3)no2)cc1[N+](=O)[O-],-1.66,–
Cc1nc2nc(SCC(=O)NC3CCC(C)CC3)nn2c(C)c1Cc1ccccc1Cl (centres undefined),-13.3,–

SMILES,"activity, negative = inhibition [%]",Potency
CCOC(=O)c1cc(-c2ccc(OC)c(S(=O)(=O)Nc3ccc(OC)cc3OC)c2)on1,-17.3,–
CCC(=O)Nc1ccc(C(=O)Nc2cccc(OC)c2)cc1,-2.56,–
COc1cccc2c1cc1c(=O)n(CC(=O)N3CCN(c4cccc(Cl)c4)CC3)nc(C)n12,2.8,–
Cn1nnnc1SCCCNCc1cccc(OCc2ccc(Cl)cc2)c1,-14.2,–
CCC1=NN2C(=N)/C(=C/c3cc(C)n(-c4ccccc4)c3C)C(=O)N=C2S1,-8.51,–
CC(=O)c1cc(-c2ccccc2)[nH]c1N1CCCC1,–,14.1 µM (active)
Oc1ccc(/C=N/Nc2nc(-c3ccccc3F)nc3ccccc23)c(O)c1,–,4.47 µM (active)
O=C(Cn1c(-c2cccs2)cc2ccccc21)NCCc1ccc(Cl)cc1,1.45,–
CCOC(=O)c1[nH]c2ccc(OC)cc2c1NC(=O)CCN1CCN(Cc2ccccc2)CC1,-7.67,–
O=[N+]([O-])c1ccc(N2CCN(c3ccc(O)cc3)CC2)c(Cl)c1,–,6.31 µM (active)
CCn1cc(C(=O)N2CCN(c3cc(C)ccc3C)CC2)c(=O)c2cc(S(=O)(=O)N(C)C3CCCCC3)ccc21,-17,–
COc1cc(=O)[nH]c(=O)n1C(=O)Cc1ccccc1,-6.37,–
CCOC(=O)Cc1csc(NC(=O)CSc2nc(C)cc(=O)[nH]2)n1,–,28.2 µM (active)
CCOc1ccccc1/C=c1\sc2nc(-c3ccco3)nn2c1=O,–,22.4 µM (active)
O=S(=O)(Nc1ccc2nc(-c3cccc(Cl)c3)oc2c1)c1ccccc1,10,–
C(=N\Nc1ccc2ccccc2n1)/c1ccc2c(c1)OCO2,–,10 µM (active)
CC(=O)N/C(=C/c1ccc(Cl)cc1)C(=O)NCCc1c[nH]c2ccccc12,-12.8,–
C=Cc1ccc(Cn2c(C(=O)O)c(CNC3CCCC3)c3ccc(C)cc32)cc1,-6.7,–
CCOc1ccc(/C=N/NC(=O)CSc2ccccn2)cc1O,-6.19,–
O=C(N/N=C/c1ccc([N+](=O)[O-])cc1)c1c[nH]c2ccccc12,–,2.82 µM (active)
Cc1ccc(N(CC(=O)NCc2ccc(Cl)cc2)S(=O)(=O)N(C)C)cc1,2.93,–
Cc1cc2nn(-c3ccc(Cl)cc3)nc2cc1NC(=O)C(C)C,4.08,–
CN(C)c1ccnc2sc(C(=O)c3ccccc3)c(N)c12,-18.6,–
OCCC1CN(Cc2ccccc2-c2ccco2)CCN1Cc1ccsc1 (centres undefined),-0.703,–
COc1ccc(Cn2c(C(=O)O)c(CNCc3cccc(OC)c3)c3ccc(C)cc32)cc1,4.58,–

SMILES,"activity, negative = inhibition [%]",Potency
CC(C)NC(=O)C(=O)N/N=C/c1ccco1,-18.5,–
OCC(CO)(CO)NCc1ccc(-c2ccccc2)cc1,-2.17,–
Cc1ccc2c(=O)c(C(=O)c3ccc(Cl)cc3)cn(CC(=O)NC3CCCCC3)c2n1,-11.7,–
O=[N+]([O-])c1cccc(-c2nnc3c4ccccc4c4ccccc4n23)c1,-15.2,–
CCc1ccc(NC(=O)CN2C(=O)CCSc3ccc(S(=O)(=O)N4CCCC4)cc32)cc1,8.06,–
COc1cccc(C(=O)Nc2ccc(-c3cc(C(F)(F)F)nn3-c3ccccc3)cc2)c1,-2.4,–
CCc1ccc2ncc3c(-c4ccc(C)cc4)nn(CC(=O)NCc4ccccc4)c3c2c1,-6.61,–
O=C(Nc1ccc(F)cc1)N1CCN(c2ccc(F)cc2)CC1,-16.9,–
Cc1ccc(-c2csc(NC(=O)c3cccs3)n2)cc1,-12.4,–
N/C(=N\OC(=O)Cc1ccccc1[N+](=O)[O-])c1ccc(Br)cc1,-2.47,–
COc1ccc(CNC(=O)c2cc3c(s2)-c2ccccc2OC3)cc1,-9.54,–
CCCCN=C1C([N+](=O)[O-])=CC=C2C1=NC1(CCCCC1)N2O,–,8.91 µM (active)
COc1cc(C(=O)NCCc2csc3nc(-c4ccccc4C)nn23)cc(OC)c1OC,-11.2,–
Cc1ccc(C(=O)N2CCc3cc(CNC(=O)c4ccc(Br)cc4)ccc32)cc1,-15.5,–
CCOc1ccc(C(=O)Nc2ccc3nc4c(c(Nc5ccccc5OC)c3c2)CCCC4)cc1,–,14.1 µM (active)
CCN(CC)c1ccc(NC(=O)CN2C(=O)c3cccnc3Oc3ccc(Cl)cc32)c(C)c1,-3.19,–
Oc1c(C=Nc2cccc3nsnc23)ccc2ccccc12,–,2.24 µM (active)
Cn1c(=O)c2c(n3c4ccccc4nc13)NC(=O)CC2c1cccc(Cl)c1 (centres undefined),-2.25,–
OCCC1CN(Cc2cccc(OC3CCCC3)c2)CCN1Cc1ccsc1 (centres undefined),-12.6,–
Nc1c(-c2cccc(Cl)c2)cnn1-c1cccc([N+](=O)[O-])c1,–,12.6 µM (active)
Cc1ccc(-n2c(SCC(=O)Nc3cccc(F)c3)nc3c(oc4ccccc43)c2=O)cc1C,5.17,–
Nc1ncc(S(=O)(=O)Nc2ccc(OC(F)(F)F)cc2)cn1,-1.64,–
Cc1cc(C)cc(NC(=O)Cn2nc(N3CCN(c4ccccc4)CC3)ccc2=O)c1,-11.4,–
CCc1ccc(NS(=O)(=O)c2ccc3[nH]cc(C(=O)NCCc4cccc(C)c4)c(=O)c3c2)cc1,-0.768,–
S=C(c1ccc(-c2ccccc2)o1)N1CCCCC1,–,15.8 µM (active)

SMILES,"activity, negative = inhibition [%]",Potency
CN(C)/N=C/c1cc(Cl)cc([N+](=O)[O-])c1O,–,15.8 µM (active)
N#C/C(=C\c1ccccc1C(F)(F)F)C(=O)Nc1ccccc1F,-2.13,–
COc1ccccc1C1=Nc2cccc3cccc(c23)N1,–,11.2 µM (active)
COc1cc(NC(=O)Cn2c(=O)n(Cc3ccco3)c(=O)c3oc4ccccc4c32)cc(OC)c1,8.95,–
COc1ccccc1CSc1ncc(-c2ccc([N+](=O)[O-])cc2)[nH]1,–,14.1 µM (active)
CC(CC(=O)N1CCN(c2ccccc2)CC1)c1ccccc1 (centres undefined),-1.05,–
CCc1cccc(NC(=O)Cn2nc(CC)n3c(cc4cc(C)ccc43)c2=O)c1,6.72,–
Cc1ccccc1CCNC(=O)C1CCN(c2nc3ccccc3nc2C(F)(F)F)CC1,-0.629,–
Cc1ccc(C(=O)Cn2cc([N+](=O)[O-])nc2C)cc1,-1.76,–
Cc1cccc(NC(=O)N2CCC(CN3CCc4ccccc4C3)CC2)c1C,2.46,–
Cc1cc(Nc2ccccc2)nc(N)n1,0.943,–
O=S(=O)(c1ccc(Br)cc1)c1nnn2c1nc(N1CCOCC1)c1sccc12,-10.4,–
CN(Cc1ccccc1)c1ncnc2onc(-c3ccc(F)cc3)c12,-8.33,–
CN1c2ccc(Cl)cc2-c2nc(SCC(=O)Nc3cc(F)ccc3F)ncc2S1(=O)=O,4.12,–
COc1ccc2c(c1)C(C)=CC(C)(C)N2C(=O)CNCc1ccc2c(c1)OCO2,-5.39,–
Oc1cc(O)c2c(c1)OC(c1ccc(O)c(O)c1)C(O)C2 (centres undefined),–,14.1 µM (active)
Cc1ccc(N2C(=O)C3C(c4ccccc4)(C2=O)C3(c2ccccc2)c2ccccc2)cc1 (centres undefined),4.8,–
O=C(Nc1ccc2nc(SCC(=O)N3CCCc4ccccc43)sc2c1)c1ccc(Cl)cc1,-9.33,–
CCc1ccc(N(CC)C(=O)CCn2cnc3onc(-c4ccc(F)cc4)c3c2=O)cc1,-16.1,–
Cc1ccccc1CNC(=O)C1CCCN(S(=O)(=O)N(C)c2ccc(F)cc2)C1 (centres undefined),-7.18,–
COc1ccc(CNC(=O)C2=Cc3cccc(OC)c3OC2)cc1OC,-1.13,–
O=c1cc(-c2ccccc2)nc(N2CCCCC2)[nH]1,0.526,–
CC(=O)c1cc(C#N)c(SCC(=O)Nc2nccs2)nc1C,–,7.08 µM (active)
O=C(CCC(=O)c1cccs1)NCc1ccccc1,0.274,–
